# IL1B secr inh: qHTS for Inhibitors of Inflammasome Signaling: IL-1-beta AlphaLISA Primary Screen; THP-1 LPS/ATP IL-1B secretion, AlphaLISA, 16 h; active compounds read low; activity change, % at 57.5 µM; 360,000 compounds, 4.7% hits; AID 743279, 2014; in the data active means activity change below about -50%; inconclusive means mostly about -30% to -49%
#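 Secreted IL-1B measured by AlphaLISA bead assay after 16 h compound exposure of THP-1 cells; compounds (final up to 57.5 uM) added 1 h before LPS (250 ng/mL) and ATP (1.25 mM) stimulation; lower signal means less secretion.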
# HT1080 IDH1KD tx: qHTS for induction of synthetic lethality in tumor cells producing 2HG: qHTS for the HT-1080-IDH1KD cell line; 360,000 compounds, 2% hits; AID 686971, 2013; Potency, µM (series often up to 46.1 µM), inactives show top-dose activity, negative = toxicity, hits mostly cytotoxic; HT-1080 IDH1 knockdown viability, ATP luminescence, 48 h;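 further: potency means the concentration at half of the fitted maximal effect; 0% = DMSO wells and -100% = cell-free medium wells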
#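 Viability of IDH1-knockdown HT-1080 fibrosarcoma cells was assessed by CellTiter-Glo after 48 h at 37 °C with titrated compound; concentration-effect curves were classified by fit quality and response size.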
# DT40 TDP1 CPT: qHTS for Inhibitors of human tyrosyl-DNA phosphodiesterase 1 (TDP1): qHTS in cells in presence of CPT | chicken DT40 Tdp1-/-;hTDP1 cells + 20 nM CPT, ATP luminescence, 48 h | Potency, µM (titrated, usually from 46.2 µM), for inactives: at the top dose activity change, negative = growth inhibition, hits mostly inhibitors | 420,000 compounds, 12% hits | AID 686979, 2013; further: potency means the concentration at half of the fitted maximal effect; nearly all actives have a fitted effect of over 55% in size
#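 Chicken DT40 Tdp1-/- cells complemented with human TDP1, 400 cells/well, exposed to compounds plus 20 nM camptothecin for at least 48 h at 37 C; viability read as ATP content by CellTiter-Glo luminescence.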
# HT1080NT lethal: qHTS for induction of synthetic lethality in tumor cells producing 2HG: qHTS for the HT-1080-NT fibrosarcoma cell line; HT-1080-NT fibrosarcoma viability, CellTiter-Glo ATP luminescence, 48 h; Potency, µM (doses to about 46.1 µM), inactives show at the highest dose activity, negative = less viability, actives largely listed as cytotoxic; 360,000 compounds, 1.6% hits; AID 686970, 2013;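 further: NT is the 2HG producing partner of a matched IDH1 knockdown line; potency means the concentration at half of the fitted maximal effect; 0% = DMSO-treated cells and -100% = media-only wells without cells; nearly all actives have a fitted effect of over 55% in size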
#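 HT-1080-NT; 750 cells/well; 5% FBS RPMI; 48 h compound, 37 degrees C; CellTiter-Glo luminescence; curve fitting and curve-class assignment.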
# DT40 TDP1 no CPT: qHTS for Inhibitors of human tyrosyl-DNA phosphodiesterase 1 (TDP1): qHTS in cells in absence of CPT; DT40 Tdp1-/- hTDP1 cells, no CPT, ATP luminescence, 48 h; 420,000 compounds, 15% hits; Potency, µM (highest dose often 46.2 µM), for inactives: at the top dose activity change, negative = growth inhibition, actives largely listed as inhibitors; AID 686978, 2013; further: potency means the concentration at half of the fitted maximal effect; nearly all actives have a fitted effect of over 55% in size
#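 Luminescent ATP content (CellTiter-Glo) served as the growth readout. Knockout chicken DT40 cells expressing human TDP1 were exposed to compounds without camptothecin for a minimum 48 hr at 37 °C.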
# * marks the source's active call; other numbers are inactive results; ? = inconclusive; . = not tested or not shown; [ ] = remark or other dose. Compounds with a hit are over-represented: about 19% of the library has one in this group of screens. Unless noted, the call rests on the fitted dose curve; in most records, active means well fitted curve in the direction sought with a large enough effect; inconclusive means small, poorly fitted or top-dose-only effect, or another doubt; inactive means no such curve, though single readings can be large; an effect the other way counts as inactive or inconclusive. Unless noted, on the % scale 0 is the no-effect control and ±100 the full control effect.
SMILES,IL1B secr inh,HT1080 IDH1KD tx,DT40 TDP1 CPT,HT1080NT lethal,DT40 TDP1 no CPT
CCOc1ccc(-c2ncncc2-c2ccccc2OC)c(O)c1,16.8,-10.0%,13µM*,-17.2%,23.1µM*
Clc1ccc(/C=N/Nc2nnc(-c3ncc[nH]3)c3ccccc23)cc1,22.0,?,?,?,20.6µM*
Cc1ccccc1NC(=O)Nc1ccccc1C(=O)NCc1ccccc1,-13.3,0.8%,-18.8%,0.4%,?
CCc1cccc(C)c1NC(=O)c1cc2ccccc2o1,.,.,18.4µM*,.,16.4µM*
Cc1cccn2c(=O)c(C(=O)NCCCN3CC(C)CC(C)C3)c(O)nc12 (configuration not stated),-3.2,8.5%,14.1%,-0.2%,-17.8%
CN(C)S(=O)(=O)c1cc(NC2CC(=O)N(c3ccc(F)cc3)C2=O)ccc1Cl (configuration not stated),-1.5,6.7%,9.4%,6.9%,8.7%
COc1cccc(CNC(=O)c2cc(S(=O)(=O)N3CCCCC3)cn2C)c1,.,.,-18.8%,.,?
CC(=O)NC(c1ccc(F)c(F)c1)c1nc(-c2ccncc2)cs1 (configuration not stated),10.8,-3.0%,18.4µM*,-0.8%,14.6µM*
CC1(C(=O)NCC2CC2)Cc2c(-c3cccc(C(N)=O)c3)ccnc2O1 (configuration not stated),13.3,0.0%,?,-15.6%,?
COc1ccc(C(=O)c2cn(CC(=O)Nc3ccc4c(c3)OCCO4)c3ccc(OC)cc3c2=O)cc1,.,.,20.6µM*,.,?
C=CCN(C(=O)c1csnn1)C(C(=O)NC(C)(C)C)c1ccncc1 (configuration not stated),10.1,14.4%,5.2%,5.1%,4.4%
Cc1cccc(-c2c3c(=O)n(C)c(=O)n(C)c3c3c(C)nc4ccccc4n23)c1,.,.,?,.,6.51µM*
COc1cc(CNCc2cccc3ccccc23)cc(OC)c1,8.4,-7.5%,?,-10.8%,?
Cc1ccc(N2C(=O)c3cccc4cccc(c34)C2=O)cc1,6.5,-0.5%,-3.0%,21.9%,-1.5%
CCOc1ccc(NC(=O)c2cn3c4c(ccc(Cl)c4c2=O)OC(C)C3)cc1 (configuration not stated),.,.,-2.6%,.,-1.1%
COc1ccc2[nH]cc(CCNC(=O)C3CCCCC3)c2c1,-13.1,-0.2%,-3.4%,-0.3%,?
O=C(NCCc1ccccc1)C1CCN(Cc2cc3ccccc3n2Cc2ccccc2)CC1,.,.,?,.,20.6µM*
Cc1cc2oc(=O)cc(CN(C)Cc3ccccc3Cl)c2cc1C,10.7,-5.0%,?,-11.2%,-28.4%
O=C(Nc1ccc(Cl)cc1)c1nc[nH]c1C(=O)N1CCN(c2ccccc2)CC1,-18.4,5.0%,-5.5%,10.0%,2.8%
O=[N+]([O-])c1cccc(/C=N/NC2=NS(=O)(=O)c3ccccc32)c1,15.7,-6.4%,-10.2%,-18.4%,-6.4%
O=[N+]([O-])c1cc(-c2nc(-c3ccncc3)no2)cc([N+](=O)[O-])c1,32.2,27.8%,10.3µM*,18.7%,10.3µM*
O=C(CSc1nnc(-c2ccco2)n1-c1ccccc1)N1CCN(C(=O)c2ccco2)CC1,?,-23.0%,?,-2.1%,23.1µM*
N#Cc1ccc(-c2cccs2)nc1SCc1c(F)cccc1Cl,.,.,0.82µM*,.,0.651µM*
CC1CCCN(CCCNC(=O)c2ccc3c(c2)N(Cc2cccc(Cl)c2)C(=O)c2ccccc2S3(=O)=O)C1 (configuration not stated),.,.,6.51µM*,.,5.8µM*
O=C(O)c1ccc(NC2=C/C(=N/S(=O)(=O)c3cccs3)c3ccccc3C2=O)cc1,-94.1*,?,9.2µM*,?,6.51µM*
SMILES,IL1B secr inh,HT1080 IDH1KD tx,DT40 TDP1 CPT,HT1080NT lethal,DT40 TDP1 no CPT
CCCN(CCC)S(=O)(=O)c1ccc(C(=O)Nc2nnc(COC)o2)cc1,21.8,?,?,-29.7%,?
CCOCCCNC(=O)c1cn(CC)c2ccc(S(=O)(=O)N3CCCC3)cc2c1=O,-2.4,2.4%,-22.2%,10.3%,-11.7%
CC1Cc2ccccc2N1C(=O)c1ccc2c(c1)OCO2 (configuration not stated),-63.8*,-7.2%,?,-13.9%,-8.5%
COc1cc(-c2nc(Cn3nnc(C(=O)Nc4cc(C)cc(C)c4)c3C)c(C)o2)cc(OC)c1OC,.,.,?,.,11.6µM*
Cc1c(NC(=O)C(C)OC(=O)c2ncc(Cl)c(Cl)c2Cl)c(=O)n(-c2ccccc2)n1C (configuration not stated),-72.4*,0.9%,-4.2%,3.3%,4.5%
N#CCCn1nc(-c2ccccc2)cc1Nc1ccccc1NC(=O)c1cccs1,-59.8*,-10.0%,?,-9.9%,-27.4%
Cc1cc(-c2nn(-c3ccccc3F)cc2CN2CCN(c3ccccn3)CC2)c(C)s1,?,?,13µM*,-4.1%,11.6µM*
COc1ccc(-c2c[n+]3c(n2-c2ccccc2)SCC3)cc1OC,43.8,7.7%,-2.3%,7.0%,?
COc1ccc(C)cc1NC(=O)CNc1ccccc1CN(C)C1CCCCC1,-3.8,?,18.4µM*,-24.2%,?
Cc1ccc2nc(C3CCN(S(=O)(=O)c4ccc5ccccc5c4)CC3)[nH]c2c1,-69.3*,?,?,?,?
Cc1ccc(NC2CCCN(C(=O)CSc3ccccn3)C2)cc1C (configuration not stated),12.5,-2.0%,-27.8%,1.2%,-6.8%
CCc1c(C)nc(SCCOc2ccc(OC)cc2)[nH]c1=O,34.9,4.3%,?,6.2%,?
COc1cccc(-c2nn(C)c3sc(C(=O)N4CCN(c5cccc(C(F)(F)F)c5)CC4)cc23)c1,.,.,16.4µM*,.,25.9µM*
O=C(COC(=O)/C=C/c1ccc([N+](=O)[O-])cc1)NC1CCCCC1,11.8,5.0%,-12.7%,10.4%,-26.2%
CCCCNCc1cc(Br)c(OCc2cccs2)c(OC)c1,-24.5,20.6µM*,?,?,?
CCOC(=O)c1ccc(Nc2ncnc3c2cnn3-c2cccc(Cl)c2)cc1,.,.,2.1%,.,?
Cc1cccc(OCCSc2nc3ccccc3n2CC(=O)N2CCOCC2)c1C,.,.,-22.2%,.,?
CC(C)CNS(=O)(=O)c1ccc(CCC(=O)Nc2cc(Cl)ccc2Oc2ccccc2)cc1,?,-41.1%,?,-24.9%,?

# Bioassay records (PubChem BioAssay)
